The target in experiment [1] is Serine/threonine-protein kinase MARK2 (Homo sapiens) (UniProt Q7KZI7). The note with it: at 1 µM.
The target in experiment [2] is PAS domain-containing serine/threonine-protein kinase (Homo sapiens) (UniProt Q96RG2). The note with it: at 0.1 µM.
Experiment [3] shares this target. The note with it: at 1 µM.
In experiment [4] the target is Phosphorylase b kinase gamma catalytic chain, skeletal muscle/heart isoform (Homo sapiens) (UniProt Q16816). The note with it: at 0.1 µM.
For experiment [5] the target is unchanged. The note with it: at 1 µM.
The target in experiment [6] is T1, Phosphorylase b kinase gamma catalytic chain, liver/testis isoform (Homo sapiens) (UniProt P15735).
T1 sequence (whole entry): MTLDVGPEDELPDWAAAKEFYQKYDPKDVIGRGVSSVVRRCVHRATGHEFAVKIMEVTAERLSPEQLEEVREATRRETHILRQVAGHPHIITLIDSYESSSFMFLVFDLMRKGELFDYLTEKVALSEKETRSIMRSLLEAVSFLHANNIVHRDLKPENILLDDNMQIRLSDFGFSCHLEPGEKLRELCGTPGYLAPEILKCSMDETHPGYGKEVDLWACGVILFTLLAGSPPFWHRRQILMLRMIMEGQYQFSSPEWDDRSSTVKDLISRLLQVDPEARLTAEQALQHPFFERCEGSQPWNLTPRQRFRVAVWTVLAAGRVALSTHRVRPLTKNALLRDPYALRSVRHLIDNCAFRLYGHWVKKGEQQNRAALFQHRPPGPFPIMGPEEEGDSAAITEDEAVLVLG
The note with it: at 0.1 µM.

Experiment [7] concerns the target T1, Phosphorylase b kinase gamma catalytic chain, liver/testis isoform (Homo sapiens). The note with it: at 1 µM.
Experiment [8] addresses Serine/threonine-protein kinase pim-1 (Homo sapiens) (UniProt P11309). The note with it: at 0.1 µM.
For experiment [9] the target is unchanged. The note with it: at 1 µM.
The target of experiment [10] is Serine/threonine-protein kinase pim-2 (Homo sapiens) (UniProt Q9P1W9). The note with it: at 0.1 µM.
Experiment [11] has the same target. The note with it: at 1 µM.
For experiment [12], the target named is Serine/threonine-protein kinase pim-3 (Homo sapiens) (UniProt Q86V86). The note with it: at 0.1 µM.
For experiment [13] the target is unchanged. The note with it: at 1 µM.
Experiment [14] addresses T2, MAP kinase-activated protein kinase 5 (Homo sapiens) (UniProt Q8IW41).
T2 sequence (whole entry): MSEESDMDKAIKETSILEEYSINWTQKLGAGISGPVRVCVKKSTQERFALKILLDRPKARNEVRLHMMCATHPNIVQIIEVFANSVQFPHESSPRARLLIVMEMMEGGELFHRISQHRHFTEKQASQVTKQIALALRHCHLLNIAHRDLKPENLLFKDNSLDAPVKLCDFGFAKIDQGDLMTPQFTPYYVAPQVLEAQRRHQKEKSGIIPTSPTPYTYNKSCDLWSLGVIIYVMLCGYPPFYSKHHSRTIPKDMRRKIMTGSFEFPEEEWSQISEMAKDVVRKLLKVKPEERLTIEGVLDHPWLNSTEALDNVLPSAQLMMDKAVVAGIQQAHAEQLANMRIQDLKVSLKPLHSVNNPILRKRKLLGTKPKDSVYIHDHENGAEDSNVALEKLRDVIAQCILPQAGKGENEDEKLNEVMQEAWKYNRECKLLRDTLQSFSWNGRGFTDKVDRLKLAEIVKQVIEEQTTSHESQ
The note with it: at 0.1 µM.

Experiment [15] concerns the target T2, MAP kinase-activated protein kinase 5 (Homo sapiens). The note with it: at 1 µM.
Experiment [16] concerns the target Serine/threonine-protein kinase SIK1 (Homo sapiens) (UniProt P57059). The note with it: at 0.1 µM.
Experiment [17] has the same target. The note with it: at 1 µM.
The target in experiment [18] is Serine/threonine-protein kinase SIK2 (Homo sapiens) (UniProt Q9H0K1). The note with it: at 0.1 µM.
Experiment [19] has the same target. The note with it: at 1 µM.
Experiment [20] has as its target T3, Serine/threonine-protein kinase TBK1 (Homo sapiens) (UniProt Q9UHD2).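 Further: values are the mean TBK1 inhibition, taken from the GSK PKIS screening data.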
T3 sequence (whole entry): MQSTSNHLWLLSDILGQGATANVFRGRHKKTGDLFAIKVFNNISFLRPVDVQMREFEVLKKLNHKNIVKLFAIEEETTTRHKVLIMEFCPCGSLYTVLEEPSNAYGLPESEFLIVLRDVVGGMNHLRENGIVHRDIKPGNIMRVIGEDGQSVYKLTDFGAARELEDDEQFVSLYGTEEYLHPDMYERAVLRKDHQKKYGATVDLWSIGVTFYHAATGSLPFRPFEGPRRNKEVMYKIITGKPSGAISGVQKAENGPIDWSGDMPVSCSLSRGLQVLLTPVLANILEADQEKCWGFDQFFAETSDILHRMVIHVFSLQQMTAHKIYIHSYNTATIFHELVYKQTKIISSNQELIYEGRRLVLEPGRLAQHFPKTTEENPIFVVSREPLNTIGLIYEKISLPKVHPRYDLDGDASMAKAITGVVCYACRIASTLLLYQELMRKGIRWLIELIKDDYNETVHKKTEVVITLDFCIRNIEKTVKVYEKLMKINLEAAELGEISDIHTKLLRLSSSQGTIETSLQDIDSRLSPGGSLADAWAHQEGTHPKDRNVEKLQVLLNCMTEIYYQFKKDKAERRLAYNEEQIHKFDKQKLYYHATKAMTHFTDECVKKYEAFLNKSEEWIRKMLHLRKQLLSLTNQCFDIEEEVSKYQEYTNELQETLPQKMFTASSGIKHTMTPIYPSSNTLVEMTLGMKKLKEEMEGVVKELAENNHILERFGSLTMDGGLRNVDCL
The note with it: at 0.1 µM.

Serine/threonine-protein kinase SIK2 (Homo sapiens), sequence (Q9H0K1 whole entry, looked up): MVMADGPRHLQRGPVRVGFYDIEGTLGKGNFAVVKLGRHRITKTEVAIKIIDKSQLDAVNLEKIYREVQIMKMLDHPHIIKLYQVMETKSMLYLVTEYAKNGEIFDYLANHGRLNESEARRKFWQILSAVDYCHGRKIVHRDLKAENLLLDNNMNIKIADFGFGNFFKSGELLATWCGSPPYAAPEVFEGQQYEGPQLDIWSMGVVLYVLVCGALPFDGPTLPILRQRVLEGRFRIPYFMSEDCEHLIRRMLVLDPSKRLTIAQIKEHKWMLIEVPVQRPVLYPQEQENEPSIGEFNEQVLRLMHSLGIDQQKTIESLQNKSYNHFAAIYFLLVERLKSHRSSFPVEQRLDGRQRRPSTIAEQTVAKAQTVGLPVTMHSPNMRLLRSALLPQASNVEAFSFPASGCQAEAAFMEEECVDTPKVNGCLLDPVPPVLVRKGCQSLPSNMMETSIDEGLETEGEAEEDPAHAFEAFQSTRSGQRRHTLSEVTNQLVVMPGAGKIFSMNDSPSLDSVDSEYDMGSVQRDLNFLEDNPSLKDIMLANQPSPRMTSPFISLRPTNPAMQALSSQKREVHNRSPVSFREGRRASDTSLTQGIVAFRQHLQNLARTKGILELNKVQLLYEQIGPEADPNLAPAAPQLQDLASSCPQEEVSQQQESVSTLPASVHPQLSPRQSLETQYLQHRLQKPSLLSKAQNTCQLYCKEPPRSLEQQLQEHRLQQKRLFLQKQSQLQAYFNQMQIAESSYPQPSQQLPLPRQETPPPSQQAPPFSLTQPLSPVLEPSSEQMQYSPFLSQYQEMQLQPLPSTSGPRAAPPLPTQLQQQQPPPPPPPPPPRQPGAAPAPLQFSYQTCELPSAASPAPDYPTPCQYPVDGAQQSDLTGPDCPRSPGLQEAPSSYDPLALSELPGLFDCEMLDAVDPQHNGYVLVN
Serine/threonine-protein kinase SIK1 (Homo sapiens), sequence (P57059 whole entry): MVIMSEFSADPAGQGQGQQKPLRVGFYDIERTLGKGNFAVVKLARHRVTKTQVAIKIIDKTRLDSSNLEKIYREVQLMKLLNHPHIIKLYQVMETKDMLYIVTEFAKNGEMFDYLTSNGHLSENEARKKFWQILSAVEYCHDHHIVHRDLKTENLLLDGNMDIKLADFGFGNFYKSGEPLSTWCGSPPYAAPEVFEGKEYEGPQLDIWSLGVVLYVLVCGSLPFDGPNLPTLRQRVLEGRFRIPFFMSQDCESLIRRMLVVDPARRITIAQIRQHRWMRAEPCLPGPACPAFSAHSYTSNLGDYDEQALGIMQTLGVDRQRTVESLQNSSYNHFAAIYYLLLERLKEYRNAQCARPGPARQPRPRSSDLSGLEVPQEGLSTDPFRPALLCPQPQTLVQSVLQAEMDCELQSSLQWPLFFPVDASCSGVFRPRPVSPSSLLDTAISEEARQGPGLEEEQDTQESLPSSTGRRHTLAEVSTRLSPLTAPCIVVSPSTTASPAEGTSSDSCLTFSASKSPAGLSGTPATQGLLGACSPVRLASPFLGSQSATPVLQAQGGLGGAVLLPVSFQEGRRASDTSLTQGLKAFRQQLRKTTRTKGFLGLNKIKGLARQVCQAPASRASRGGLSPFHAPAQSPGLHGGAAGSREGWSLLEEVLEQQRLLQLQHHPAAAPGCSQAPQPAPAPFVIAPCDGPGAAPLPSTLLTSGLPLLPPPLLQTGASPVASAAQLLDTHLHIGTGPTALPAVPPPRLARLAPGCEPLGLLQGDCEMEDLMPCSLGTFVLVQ
Serine/threonine-protein kinase pim-2 (Homo sapiens), sequence (Q9P1W9 whole entry, looked up): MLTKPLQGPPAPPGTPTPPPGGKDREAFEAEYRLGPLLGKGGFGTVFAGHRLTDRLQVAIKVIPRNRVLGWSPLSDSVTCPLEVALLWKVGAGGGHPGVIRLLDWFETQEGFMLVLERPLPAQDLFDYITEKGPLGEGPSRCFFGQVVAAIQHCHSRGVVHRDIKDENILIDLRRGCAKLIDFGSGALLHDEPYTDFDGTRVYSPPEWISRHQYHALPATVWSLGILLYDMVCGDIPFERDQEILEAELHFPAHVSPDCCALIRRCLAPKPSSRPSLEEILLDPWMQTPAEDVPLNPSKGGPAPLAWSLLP
Serine/threonine-protein kinase MARK2 (Homo sapiens), sequence (Q7KZI7 whole entry, the tested form may be a part): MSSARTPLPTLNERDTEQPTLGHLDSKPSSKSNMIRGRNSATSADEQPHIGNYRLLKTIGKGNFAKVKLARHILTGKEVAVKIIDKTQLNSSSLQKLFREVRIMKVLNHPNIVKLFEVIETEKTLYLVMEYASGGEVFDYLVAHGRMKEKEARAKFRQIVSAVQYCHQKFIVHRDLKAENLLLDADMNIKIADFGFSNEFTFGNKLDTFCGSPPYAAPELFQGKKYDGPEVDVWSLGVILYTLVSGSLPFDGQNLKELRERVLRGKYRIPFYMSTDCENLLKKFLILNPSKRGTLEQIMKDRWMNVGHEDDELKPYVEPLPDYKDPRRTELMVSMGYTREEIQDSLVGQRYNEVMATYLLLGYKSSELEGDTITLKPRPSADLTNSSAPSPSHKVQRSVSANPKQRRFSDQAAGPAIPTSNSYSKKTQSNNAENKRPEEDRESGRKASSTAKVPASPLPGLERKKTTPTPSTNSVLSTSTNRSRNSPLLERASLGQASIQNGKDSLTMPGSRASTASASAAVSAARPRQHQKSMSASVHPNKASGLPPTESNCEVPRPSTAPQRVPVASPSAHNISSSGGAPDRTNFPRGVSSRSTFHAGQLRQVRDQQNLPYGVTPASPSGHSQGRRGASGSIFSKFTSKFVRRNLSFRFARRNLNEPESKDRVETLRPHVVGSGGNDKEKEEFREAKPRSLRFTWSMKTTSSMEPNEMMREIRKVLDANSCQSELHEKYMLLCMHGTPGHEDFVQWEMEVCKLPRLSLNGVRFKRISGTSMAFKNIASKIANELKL
PAS domain-containing serine/threonine-protein kinase (Homo sapiens), sequence (Q96RG2 whole entry, the tested form may be a part): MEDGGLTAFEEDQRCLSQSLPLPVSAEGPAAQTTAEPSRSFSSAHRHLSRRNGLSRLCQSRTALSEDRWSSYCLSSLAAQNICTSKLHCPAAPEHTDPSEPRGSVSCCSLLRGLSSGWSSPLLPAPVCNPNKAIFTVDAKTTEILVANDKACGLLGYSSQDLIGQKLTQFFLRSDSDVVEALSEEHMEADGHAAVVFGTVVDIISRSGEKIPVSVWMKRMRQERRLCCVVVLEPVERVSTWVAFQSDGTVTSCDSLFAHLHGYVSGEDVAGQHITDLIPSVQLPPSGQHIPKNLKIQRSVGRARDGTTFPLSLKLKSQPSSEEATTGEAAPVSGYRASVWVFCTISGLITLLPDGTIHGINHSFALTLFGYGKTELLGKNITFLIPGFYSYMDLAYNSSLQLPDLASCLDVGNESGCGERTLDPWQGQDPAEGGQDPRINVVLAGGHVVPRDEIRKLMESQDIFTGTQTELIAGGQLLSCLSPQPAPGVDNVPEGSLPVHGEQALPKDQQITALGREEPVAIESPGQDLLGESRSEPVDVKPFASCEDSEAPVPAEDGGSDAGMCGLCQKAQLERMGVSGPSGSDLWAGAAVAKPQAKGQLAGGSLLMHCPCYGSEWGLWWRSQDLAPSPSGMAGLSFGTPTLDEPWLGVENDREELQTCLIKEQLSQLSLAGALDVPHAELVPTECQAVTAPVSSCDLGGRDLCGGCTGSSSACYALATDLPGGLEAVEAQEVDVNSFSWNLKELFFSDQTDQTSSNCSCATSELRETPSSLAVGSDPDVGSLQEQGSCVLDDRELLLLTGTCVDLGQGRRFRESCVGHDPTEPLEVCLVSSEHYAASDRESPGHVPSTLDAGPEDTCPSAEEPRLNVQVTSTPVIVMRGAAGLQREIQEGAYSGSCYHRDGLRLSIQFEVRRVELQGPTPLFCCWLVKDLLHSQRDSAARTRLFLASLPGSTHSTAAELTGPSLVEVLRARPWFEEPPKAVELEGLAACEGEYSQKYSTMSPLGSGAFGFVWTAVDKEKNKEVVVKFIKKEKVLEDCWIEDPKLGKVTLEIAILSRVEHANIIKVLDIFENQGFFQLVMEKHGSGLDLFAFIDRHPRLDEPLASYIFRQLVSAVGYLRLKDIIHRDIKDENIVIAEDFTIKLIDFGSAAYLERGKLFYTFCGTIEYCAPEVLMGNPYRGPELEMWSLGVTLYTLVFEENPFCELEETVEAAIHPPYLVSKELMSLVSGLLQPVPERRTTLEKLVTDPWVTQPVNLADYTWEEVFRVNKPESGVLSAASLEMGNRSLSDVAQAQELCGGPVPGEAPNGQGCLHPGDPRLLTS
Serine/threonine-protein kinase pim-1 (Homo sapiens), sequence (P11309 whole entry, looked up): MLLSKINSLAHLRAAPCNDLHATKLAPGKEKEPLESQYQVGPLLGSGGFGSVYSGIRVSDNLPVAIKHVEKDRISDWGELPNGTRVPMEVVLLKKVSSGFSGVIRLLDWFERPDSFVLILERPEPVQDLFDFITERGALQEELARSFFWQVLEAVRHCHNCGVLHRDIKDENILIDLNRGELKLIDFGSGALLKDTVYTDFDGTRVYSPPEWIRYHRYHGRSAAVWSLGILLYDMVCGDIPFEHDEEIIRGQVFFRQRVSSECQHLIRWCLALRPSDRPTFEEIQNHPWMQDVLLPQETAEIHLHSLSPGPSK

Usually inhibition stands for the change of the read-out against control, counted positive when it falls. On to `Nc1nc(-c2ccccn2)c(-c2ccc3ncccc3n2)s1`, for which the inhibition in experiment [1] was 1.77%; in [2], -0.2%; in experiment [3], -0.49%; in experiment [4], 0.58%; in experiment [5], 4.27%; in [6], 4.79%. Also, the inhibition was 5.31% in experiment [7]; 0.81% in [8]; 2.21% in experiment [9]; -0.67% in experiment [10]; 0.01% in experiment [11]; 0.6% in [12]. Further, the inhibition in experiment [13] stood at 2.63%; in [14], 1.31%; in experiment [15], 1.64%; in experiment [16] it was 4.91%; in [17], 3.52%; in [18], 4.07%. Also, the figures for the inhibition in [19] and in [20] were 4.74% and 2.8%, respectively.

Consider `CS(=O)(=O)Nc1ccc(N/C=C2\C(=O)Nc3ccccc32)cc1`, for which the inhibition in experiment [1] was 15.6%; in [2], 0.59%; in experiment [3] it was 0.59%; in [4], 4.32%; in experiment [5], 31.5%; in experiment [6], -3.81%. Besides, the inhibition was 5.2% in experiment [7]; 0.18% in experiment [8]; 0.04% in experiment [9]; -0.01% in experiment [10]; 0.67% in [11]; 0.5% in [12]. For the same compound, the inhibition in [13] was 2.02%; in experiment [14], -0.78%; in experiment [15], -0.07%; in [17], 2.58%; in experiment [18], 4.05%; in experiment [19], -6.11%. Besides, the inhibition in experiment [20] stood at 0.52%.

With `COc1cc2ncn(-c3cc(O[C@H](C)c4ccccc4Cl)c(C(N)=O)s3)c2cc1OC`, the inhibition was determined as 17.8% in experiment [1]; 1.62% in experiment [2]; 5.27% in experiment [3]; 3.66% in experiment [4]; 6.72% in experiment [5]; 6.57% in experiment [6]. For the same compound, the inhibition was found to be 12.9% in experiment [7]; 1.15% in experiment [8]; 3.93% in experiment [9]; 0.26% in experiment [10]; 0.96% in experiment [11]; 2.36% in experiment [12]. The inhibition worked out at 12.4% in experiment [13]; 2.09% in experiment [14]; 4.22% in experiment [15]; 12.6% in experiment [16]; 53.1% in [17]; 10.9% in [18]. Besides, the inhibition in [19] came to 24.8%; in [20] it was 3.11%.

As for `CCCN1CCC=C(c2ccc(Nc3nc(Nc4ccccc4C(N)=O)c4cc[nH]c4n3)c(C)c2)C1`, the inhibition in experiment [1] is 14.6%; in experiment [2], -1.89%; in experiment [3] it was -1.19%; in experiment [4], -1.86%; in experiment [5] it was 48.2%; in [6], 7.18%. Moreover, the inhibition in [7] was 16.4%; in experiment [8], 2.16%; in [9], 7.46%; in experiment [10], 0.34%; in experiment [11] it was 4.08%; in experiment [12] it was 2.03%. The inhibition was 12.5% in [13]; 1.79% in experiment [14]; 5.7% in experiment [15]; 5.62% in [16]; 9.29% in experiment [17]; 2.87% in [18]. Besides, the inhibition in experiment [19] amounted to 8.52%; in [20], 3.95%.

For the compound `CS(=O)(=O)CCNCc1ccc(-c2ccc3ncnc(Nc4ccc(OCc5cccc(F)c5)c(C(F)(F)F)c4)c3c2)o1`, the inhibition was -0.27% in [1]; -0.62% in [2]; 0.4% in experiment [3]; 5.41% in experiment [4]; 4.1% in experiment [5]; 4.72% in experiment [6]. For the same compound, the inhibition in experiment [7] came out at 4.64%; in experiment [8], 1.03%; in experiment [9] it was 1.08%; in experiment [10], 0.19%; in [11] it was 0.66%; in experiment [12] it was 0.74%. In addition, the inhibition in [13] turned out to be 0.16%; in experiment [14], 1.63%; in experiment [15], 2.16%; in [16] it was 0.39%; in experiment [17], 9.67%; in [18], 2.19%. Further, the inhibition in [19] was found to be 10.8%; in [20], 1.68%.

With `COc1ccc2cc(-c3c(-c4ccncc4)nc(-c4ccc([S+](C)[O-])cc4)n3C)ccc2c1` (stereo not drawn), the inhibition in [1] is 2.02%; in [2], 0.01%; in [3], -1.68%; in [4], 2.27%; in experiment [6], 4.08%; in experiment [7], 1.1%. For the same compound, the inhibition in experiment [8] is -0.22%; in experiment [9], 0.54%; in experiment [10], -0.02%; in [11], 0.99%; in [12], -1.77%; in experiment [13], -3.85%. The inhibition in experiment [14] was 0.94%; in experiment [15], -0.4%; in experiment [16], 2.62%; in experiment [17], 1.89%; in experiment [18], 0.52%; in [19], 5.27%. In [20], the inhibition was -2.09%.

With `CCn1c(-c2nonc2N)nc2c(C#CC(C)(C)O)nc(OC[C@@H](N)c3ccccc3)cc21`, the inhibition in experiment [1] is 13.6%; in experiment [2], 0.65%; in experiment [3] it was 16%; in [4], 0.84%; in experiment [5], 4.71%; in [6], -2.07%. The inhibition in experiment [7] was -2.54%; in [8], 1.15%; in experiment [9], 3.59%; in [10], 0.23%; in [11] it was 2.38%; in experiment [12], 0.56%. In addition, the inhibition was 5.51% in experiment [13]; -0.92% in experiment [14]; -1.02% in experiment [15]; 1.01% in experiment [16]; 0.3% in experiment [17]; -1.91% in [18]. For the same compound, the inhibition in experiment [19] is 1.75%; in experiment [20], 0.4%.
